The values below come from PubChem BioAssay (Tox21).

Unmarked numbers belong to inactive results. The source made the active and inactive calls. Calls follow the shape of the dose curve; as a rule, active = well fitted curve in the direction sought with a large enough effect in the repeat runs; inconclusive = weak or mixed curves; inactive = flat fitted curve, though single readings scatter.
% is scaled to controls: 0 for no effect and ±100 for the full control effect.

The assay in a line: qHTS assay to test for compound auto fluorescence at 460 nm (blue) in HEK293 cells (AID 720678). The note with it: blue autofluorescence 405/460 nm; series mostly up to 91.3 µM; fluorescence, % of triamterene: at the top concentration. An excerpt:
National Center for Advancing Translational Sciences [NCATS]
NIH Chemical Genomics Center [NCGC]
U.S. Environmental Protection Agency [EPA]
National Institutes of Environmental Health Sciences [NIEHS]
National Toxicology Program [NTP]
U.S. Food and Drug Administration [FDA]
Compound auto fluorescence often interferes with screening of the compound library against various biological targets and signaling pathways. Some of these compounds may have fluorophoric properties. Such properties may interfere with the assay outputs resulting in false positives and/or negatives. To decrease such complications and ensure the compound activities are relevant in terms of biological response, the Tox21 10K compound library was screened for auto fluorescence.
From the fluorophores used as reporter signals in our screening assays, the auto fluorescence equivalencies of compounds against three fluorophores have been evaluated: Triamterene, Fluorescein and Rose Bengal sodium for blue, green and red fluorescence, respectively. The fluorescence intensities were measured using Excitation/Emission wavelengths at 405/460nm, 485/535nm and 540/590nm for blue, green and red labels, respectively. This assay includes the blue fluorescence data.
Tox21 Assay Protocol Summary:
2,000 HEK293 cells in 5 uL of culture medium containing 10% dialyzed FBS per well were dispensed into black wall/clear bottom 1536-well plates using a Multidrop Combi Dispenser (Thermo Scientific). The assay plates were incubated for 4-5 hr at 37C to allow cell attachment to the well bottom, followed by the transfer of 23 nL compound or DMSO vehicle by a pintool work station (Kalypsys, San Diego, CA). After the assay plates were incubated overnight at 37C and 5% CO2, fluorescence intensities in the assay plates were measured by an Envision (PerkinElmer, Shelton, CT) plate reader using three labels for measuring blue, green and red fluorescence at […] 460, 535 and 590nm respectively.
In general terms: In qHTS, concentration-response curves come from the screen itself.
For `Clc1cccc(C(c2ccc3nc[nH]c3c2)n2ccnc2)c1` (stereo not given), the “fluorescence, % of triamterene” value is 0.046% [at 46 µM].
As to `C[C@H]1C[C@H]2[C@@H]3CCC4=CC(=O)C=C[C@]4(C)[C@@]3(F)[C@@H](O)C[C@]2(C)[C@@]1(O)C(=O)COP(=O)(O)O`, the “fluorescence, % of triamterene” value is 0.0346%.
Same read-out and setting: in the case of `Cc1ccc(S(=O)(=O)NC(=O)NC2CCCC2)cc1` it was 0.02% [at 46 µM].
As for `COC(=O)C(C)(C)C`, the “fluorescence, % of triamterene” value was 0.0264% [at 95.7 µM].
For `O=C(Cl)c1ccc(F)c(Cl)c1`, the “fluorescence, % of triamterene” value was -0.0085%.
Same read-out and setting: in the case of `Cc1c(Cl)cccc1Nc1ccccc1C(=O)O` it was -0.191% [at 46 µM].
Consider `COc1cc(CNC(=O)CCCC/C=C/C(C)C)ccc1O`, for which the Potency result is “inactive”.
Consider `O=C(O)c1ccccc1[N+](=O)[O-]`, for which the “fluorescence, % of triamterene” value was -0.0206%.
The same measure, in the same setting: the result for `CC(C)NC(=O)c1ccccc1N` reads 0.131%.
On the same count and under the same terms, in the case of `O=C(O)c1cccc(C(=O)O)c1C(=O)O` it was 0.0809%.
Still for that read-out and setting: in the case of `CC1(C)[C@@H]2CC[C@]3(C2)[C@@H]1C(=O)CCC3(C)C` it was -0.0455%; in that of `COC(=O)Cc1cccc2ccccc12`, -0.47%; in that of `O=C(Nc1ccc2c(c1)Cc1ccccc1-2)C(F)(F)F`, -0.0684%.
As to `CC(=O)Oc1cccc2c1C(=O)c1c(OC(C)=O)cc(C(=O)O)cc1C2=O`, the “fluorescence, % of triamterene” value was -0.267% [at 46 µM].
Same read-out and setting: the result for `Nc1ncnc2c1ncn2[C@@H]1O[C@H](CO)[C@@H](O)[C@H]1O` reads 0.0158% [at 46 µM].
On the same count and under the same terms, the result for `O=C1OC(=O)C2CC=CCC12` (stereo not given) reads -0.0268%; that for `O=C(O)c1c2ccccc2cc2ccccc12`, 6.45%; that for `CCCCCCCCCCCCN1CCOCC1`, 0.079%.
On the same count and under the same terms, the result for `C=Cc1ccc(C=C)cc1` reads 0.032% [at 95.7 µM]; that for `CC(C)CC(C)(C)C`, -0.132% [at 95.7 µM].
`C=CC(C)CCC=C(C)C` (stereo not given): the “fluorescence, % of triamterene” value was -0.143%.
Still for that read-out and setting: the result for `O=C(N[C@@H](Cc1ccccc1)[C@@H](O)C(=O)N1C[C@@H](O)[C@@H](O)C1)c1cc2cc(Cl)ccc2[nH]1` reads -0.379%.
As for `Nc1nc(Cl)nc2c1ncn2[C@H]1C[C@H](O)[C@@H](CO)O1`, the Potency result was “inactive”.
`C=C[Si]1(C)O[Si](C)(C=C)O[Si](C)(C=C)O[Si](C)(C=C)O1` (stereo not given): the “fluorescence, % of triamterene” value was -0.0261%.
With `Oc1ccc(Oc2ccccc2)cc1`, the “fluorescence, % of triamterene” value is 0.132%.
Same read-out and setting: the result for `CCCCCCCCCCCCSCCOCCO` reads 0.106% [at 46 µM].
Take `O=C1c2ccccc2C(=O)c2c1ccc(O)c2O`: the “fluorescence, % of triamterene” value was -0.418% [at 46 µM].
Take `O=C(NC1CCN(CCc2c[nH]c3ccccc23)CC1)c1ccccc1`: the “fluorescence, % of triamterene” value is 0.0817% [at 46 µM].
Same read-out and setting: the result for `C[C@H](CN1CCCC1)C(=O)c1ccc(C(F)(F)F)cc1` reads -0.0431% [at 46 µM]; that for `CC(C)=CCCC(C)C=O` (stereo not given), -0.308%.
Still for that read-out and setting: the result for `C[Si](C)(C)O[Si](C)(C)O[Si](C)(C)C` reads 0.0087%.
With `CCOC(C)OCC`, the Potency result was “inactive”.
Turning to `O=C1c2ccccc2C(=O)C1c1ccc2cc(S(=O)(=O)O)cc(S(=O)(=O)O)c2n1`, the “fluorescence, % of triamterene” value was 0.127% [at 95.7 µM].
On the same count and under the same terms, the result for `CCCCOC(=O)CC#N` reads 0.0389% [at 95.7 µM]; that for `CCCCCCCCCCCCSC#N`, -0.0024%; that for `Cc1ccc(NC(=O)c2ccc(CN3CCN(C)CC3)cc2)cc1Nc1nccc(-c2cccnc2)n1`, -0.268% [at 46 µM].
Still for that read-out and setting: the result for `CC(CCl)OC(C)CCl` (stereo not given) reads -0.0234%.
Same read-out and setting: the result for `CC(=O)S[C@H](C(=O)N[C@H]1Cc2ccccc2[C@H]2CCC[C@@H](C(=O)O)N2C1=O)C(C)C` reads -0.007%; that for `COc1ccc(C(=O)Nc2ccccc2)cc1[N+](=O)[O-]`, 0.267%.
On to `c1ccc(-c2ccc(-c3ccccc3)cc2)cc1`, for which the fluorescence, % of triamterene was -0.0124% [at 18.6 µM].
